The remaining activity is the signal under treatment as a percentage of the control signal.

Where “and” joins values, the source holds several entries; their conditions need not be identical. Identical values can stand only once. Calls of active or inactive are those of the source.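 Rule for the calls, unless noted: active = compounds whose cell count with miR-34 switched on is under 0.7 times the count with it off; inactive = the rest.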

The record followed here is PubChem BioAssay.

Assay [1] relates to Aerobactin synthetase IucA (Klebsiella pneumoniae). The assay is described as follows: IucA aerobactin synthetase inhibitors, biochemical, Tocris library, absorbance (AID 1345561; call rule not given here;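 note: 100% = enzyme without compound and 0% = no enzyme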). As to conditions: purified IucA enzyme assay, absorbance (OD) read-out; stronger effect = lower value;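 tested at 8 µM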.
Assay [2] can be described thus: sensitizers of A549 cells to miR-34 induction, primary screen, imaging, A549 dox-inducible miR-34, nuclei and caspase counts (AID 1347080). To be noted: A549 miR-34 inducible, Hoechst nuclei count, 48 h.
Assay [3] is described as follows: viability rescue of complex I mutant cybrids, primary screen, cell-based, galactose medium, ATP luminescence (AID 1645843;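 active = z-score of at least 1.8 in each of two replicates, scored against plate mean and spread of sample wells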;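 note: positive z means more ATP and so rescue of galactose-driven cybrid death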). As to conditions: complex I mutant cybrid cells, 72 h, stronger effect = higher value.
Where [4] appears, read: stronger effect = lower value, cell number ratio, induced over uninduced.
Where [5] appears, read: measured here: relative caspase fold change +Dox/-Dox.
The mark [6] stands for this setting: measured here: total cells with miR-34 induction, stronger effect = lower value.
[7] abbreviates: measured here: total cells without miR-34 induction.

Regarding `COc1ccc(-c2nc(-c3ccc(-c4cccc(Cl)c4)o3)[nH]c2-c2ccc(OC)cc2)cc1`, the remaining activity in assay [1] is 125% (inactive). In addition, the fold change was 0.932 (inactive) and 1.97 (inactive) in assay [2] (setting [4]); 1.76 and 0.641 in assay [2] (setting [5]). In addition, the cell count in assay [2] (setting [6]) is 4720 and 2100; in assay [2] (setting [7]), 5060 and 1060. For the same compound, in assay [3], the z-score was -0.15 (inactive).

`Cc1cc(C)c(S(=O)(=O)Nc2ccccc2C(F)(F)F)c(C)c1`: the remaining activity in assay [1] is 96.1% (inactive). Besides, the fold change in assay [2] (setting [4]) was 0.879 (inactive); in assay [2] (setting [5]) it was 0.932. Besides, the cell count in assay [2] (setting [6]) worked out at 6450; in assay [2] (setting [7]), 7330. Also, the z-score in assay [3] is 1.2 (inactive).

For the compound `COc1ccc(NC(=O)c2ccc(-c3ccc(-c4noc(C)n4)cc3C)cc2)cc1OCCN(C)C`, the remaining activity in assay [1] is 128% (inactive). Also, the fold change was 1.2 (inactive) in assay [2] (setting [4]) and 1.18 in assay [2] (setting [5]). In addition, the cell count in assay [2] (setting [6]) was 1160; in assay [2] (setting [7]) it was 962. Moreover, the z-score in assay [3] is -0.765 (inactive).

In the case of `COC(=O)/C=C/c1cccc(N(Cc2ccc(-c3ccc(N(C)C)cc3)cc2)C(=O)C2CCCCC2)c1`, the remaining activity in assay [1] was 97.3% (inactive). The fold change is 0.926 (inactive) in assay [2] (setting [4]) and 1.8 in assay [2] (setting [5]). Besides, the cell count worked out at 7630 in assay [2] (setting [6]) and 8240 in assay [2] (setting [7]). Besides, in assay [3], the z-score is 0.225 (inactive).

For `c1cc2c3c(c1)c1c(n3CCNC2)CCCC1`, the remaining activity in assay [1] was 120% (inactive). Besides, the results for the fold change in assay [2] (setting [4]) and in assay [2] (setting [5]) were 0.921 (inactive) and 1.32, respectively. For the same compound, the figures for the cell count in assay [2] (setting [6]) and in assay [2] (setting [7]) were 7680 and 8340, respectively. Moreover, the z-score in assay [3] was -0.505 (inactive).

As for `CCS(=O)(=O)N1CCC[C@@H]2CN3CCc4cc(OC)ccc4[C@@H]3C[C@@H]21`, the remaining activity in assay [1] was 87.2% (inactive). Moreover, the fold change in assay [2] (setting [4]) was 0.945 (inactive); in assay [2] (setting [5]), 0.859. Moreover, the cell count in assay [2] (setting [6]) came to 8340; in assay [2] (setting [7]) it was 8820. For the same compound, the z-score in assay [3] is 0.46 (inactive).

As for `Clc1ccccc1CNCC1CCC(CNCc2ccccc2Cl)CC1` (configuration not stated), the remaining activity in assay [1] was 103% (inactive). Further, the fold change was 0.98 (inactive) in assay [2] (setting [4]) and 0.883 in assay [2] (setting [5]). Moreover, the figures for the cell count in assay [2] (setting [6]) and in assay [2] (setting [7]) were 7550 and 7700, respectively. The z-score in assay [3] was -0.795 (inactive).

As for `N[C@H]1CCN(O)C1=O`, in assay [1], the remaining activity was 122% (inactive). In addition, the fold change in assay [2] (setting [4]) is 1.02 (inactive); in assay [2] (setting [5]) it was 0.709. Further, the results for the cell count in assay [2] (setting [6]) and in assay [2] (setting [7]) were 8480 and 8300, respectively. For the same compound, the z-score in assay [3] was -0.005 (inactive).

Consider `CC(C)[C@H]1c2ccc(F)cc2CC[C@@]1(CCN(C)CCCc1nc2ccccc2[nH]1)OC(=O)C1CC1`, for which the remaining activity in assay [1] was 104% (inactive). Moreover, the fold change was 0.792 (inactive) in assay [2] (setting [4]) and 1.77 in assay [2] (setting [5]). The cell count in assay [2] (setting [6]) is 263; in assay [2] (setting [7]), 332. In addition, the z-score in assay [3] was -0.705 (inactive).

As to `C/C(=N\NC(=O)[C@@H]1C(=O)NC[C@H]1c1ccccc1)c1cccc(Br)c1`, in assay [1], the remaining activity is 103% (inactive). Also, the fold change in assay [2] (setting [4]) is 0.887 (inactive); in assay [2] (setting [5]), 1.69. Further, the cell count amounted to 8430 in assay [2] (setting [6]) and 9510 in assay [2] (setting [7]). Besides, the z-score in assay [3] is 0.375 (inactive).

Take `CC(N)=NCCCC[C@H](N)C(=O)O`: in assay [1], the remaining activity is 91.3% (inactive). The fold change in assay [2] (setting [4]) is 0.958 (inactive); in assay [2] (setting [5]), 0.902. Besides, the values for the cell count in assay [2] (setting [6]) and in assay [2] (setting [7]) were 8960 and 9350, respectively. For the same compound, the z-score in assay [3] is 0.135 (inactive).

For `COc1ccc2[nH]c(-c3ccccc3)c(CCNC(C)=O)c2c1`, the remaining activity in assay [1] was 99.3% (inactive). Moreover, the fold change is 0.991 (inactive) in assay [2] (setting [4]) and 0.88 in assay [2] (setting [5]). Also, the cell count was found to be 7770 in assay [2] (setting [6]) and 7840 in assay [2] (setting [7]). Moreover, in assay [3], the z-score was -0.185 (inactive).

As to `OC1CCC(Nc2nc(-c3ccccc3)nc3[nH]ccc23)CC1` (configuration not stated), the remaining activity in assay [1] was 112% (inactive). Also, the fold change in assay [2] (setting [4]) is 0.975 (inactive); in assay [2] (setting [5]), 1.31. Besides, the cell count in assay [2] (setting [6]) is 8990; in assay [2] (setting [7]) it was 9220. The z-score in assay [3] was 1.67 (inactive).

As to `COc1cc(N)c(Cl)cc1C(=O)CCC1CCN(CCNS(C)(=O)=O)CC1`, the remaining activity in assay [1] was 97.5% (inactive). In addition, the results for the fold change in assay [2] (setting [4]) and in assay [2] (setting [5]) were 0.928 (inactive) and 0.69, respectively. Moreover, the cell count in assay [2] (setting [6]) stood at 9240; in assay [2] (setting [7]), 9960. Besides, in assay [3], the z-score was 1.25 (inactive).

As for `CN(C)[C@@H]1CCc2[nH]c3ccc(NC(=O)c4ccc(F)cc4)cc3c2C1`, in assay [1], the remaining activity is 77.6% (inactive). The fold change was 0.87 (inactive) in assay [2] (setting [4]) and 1.77 in assay [2] (setting [5]). Further, the cell count in assay [2] (setting [6]) worked out at 8840; in assay [2] (setting [7]), 10200. Besides, the z-score in assay [3] was 0.495 (inactive).

For `Cc1c(C(=O)N(C)C2CCCCC2)sc2nc3ccc(N)cc3n12`, the remaining activity in assay [1] is 121% (inactive). Moreover, the figures for the fold change in assay [2] (setting [4]) and in assay [2] (setting [5]) were 0.956 (inactive) and 1.28, respectively. Also, the cell count amounted to 7660 in assay [2] (setting [6]) and 8010 in assay [2] (setting [7]). The z-score in assay [3] was -0.64 (inactive).

For the compound `COC(=O)c1sccc1S(=O)(=O)Nc1ccc(Nc2ccccc2)cc1OC`, the remaining activity in assay [1] is 87.9% (inactive). Besides, the results for the fold change in assay [2] (setting [4]) and in assay [2] (setting [5]) were 0.862 (inactive) and 1.31, respectively. For the same compound, the cell count in assay [2] (setting [6]) came to 6450; in assay [2] (setting [7]) it was 7480. Besides, the z-score in assay [3] was -0.495 (inactive).

`CC(=O)N1CCN(C)CC1`: in assay [1], the remaining activity was 118% (inactive). Also, the figures for the fold change in assay [2] (setting [4]) and in assay [2] (setting [5]) were 0.971 (inactive) and 0.837, respectively. For the same compound, the values for the cell count in assay [2] (setting [6]) and in assay [2] (setting [7]) were 8470 and 8720, respectively. The z-score in assay [3] is 0.29 (inactive).

For the compound `COc1ccc(-c2ccc(=N)n(CCCC(=O)O)n2)cc1`, in assay [1], the remaining activity was 122% (inactive). Moreover, the values for the fold change in assay [2] (setting [4]) and in assay [2] (setting [5]) were 0.902 (inactive) and 0.531, respectively. For the same compound, the figures for the cell count in assay [2] (setting [6]) and in assay [2] (setting [7]) were 8640 and 9580, respectively. In addition, the z-score in assay [3] is -0.295 (inactive).

Take `Cc1c(C2CCN(CCc3ccccc3)CC2)noc1-c1ccc(Cl)cc1`: in assay [1], the remaining activity was 92.3% (inactive). Further, the fold change was 0.891 (inactive) in assay [2] (setting [4]) and 0.892 in assay [2] (setting [5]). The figures for the cell count in assay [2] (setting [6]) and in assay [2] (setting [7]) were 6770 and 7590, respectively. Also, in assay [3], the z-score was -0.21 (inactive).

As to `C=CCN1CCN(c2nc3ccccc3nc2C#N)CC1`, the remaining activity in assay [1] was 112% (inactive). The fold change in assay [2] (setting [4]) was 0.901 (inactive); in assay [2] (setting [5]) it was 1.37. In addition, the cell count in assay [2] (setting [6]) worked out at 8950; in assay [2] (setting [7]), 9930. Besides, the z-score in assay [3] is 0.335 (inactive).

Turning to `N#CC(Cc1ccc(O)cc1)c1ccc(O)cc1` (configuration not stated), the remaining activity in assay [1] was 90.6% (inactive). The fold change in assay [2] (setting [4]) was 0.917 (inactive) and 0.865 (inactive); in assay [2] (setting [5]), 0.401 and 1.73. The cell count was 5410 and 8710 in assay [2] (setting [6]); 5900 and 10100 in assay [2] (setting [7]). Besides, the z-score in assay [3] is 2.66 (active).

As to `Cc1c[nH]c(=O)n(CCCN2CCN(c3ccccc3OCC(F)(F)F)CC2)c1=O`, the remaining activity in assay [1] was 126% (inactive). In addition, the fold change in assay [2] (setting [4]) is 0.952 (inactive); in assay [2] (setting [5]), 0.729. Moreover, the cell count worked out at 10000 in assay [2] (setting [6]) and 10500 in assay [2] (setting [7]). The z-score in assay [3] was -0.38 (inactive).

With `N[C@@H](Cc1cc(-c2ccc(Cl)cc2Cl)cc(CP(=O)(O)O)c1O)C(=O)O`, in assay [1], the remaining activity was 115% (inactive). In addition, the results for the fold change in assay [2] (setting [4]) and in assay [2] (setting [5]) were 0.913 (inactive) and 0.553, respectively. In addition, the cell count came out at 8540 in assay [2] (setting [6]) and 9350 in assay [2] (setting [7]). The z-score in assay [3] was 0.635 (inactive).

On to `COc1cc(/C=C/c2ccc(OC)cc2OC)cc(OC)c1`, for which the remaining activity in assay [1] was 117% (inactive). Further, the fold change is 0.956 (inactive) and 0.973 (inactive) in assay [2] (setting [4]); 1.53 and 0.719 in assay [2] (setting [5]). Further, the cell count was 1820 and 3000 in assay [2] (setting [6]); 1910 and 3090 in assay [2] (setting [7]). Moreover, the z-score in assay [3] is -0.41 (inactive).

Regarding `O=S(c1ccccc1)c1ccc2nnnn2n1` (configuration not stated), the remaining activity in assay [1] is 106% (inactive). The fold change in assay [2] (setting [4]) is 1.59 (inactive); in assay [2] (setting [5]), 0.481. The cell count in assay [2] (setting [6]) stood at 3220; in assay [2] (setting [7]), 2020. Besides, the z-score in assay [3] is -0.805 (inactive).

For `O=C(NC1CCN(Cc2ccccc2)CC1)c1ccc(I)cc1`, the remaining activity in assay [1] was 113% (inactive). Also, the results for the fold change in assay [2] (setting [4]) and in assay [2] (setting [5]) were 0.862 (inactive) and 0.815, respectively. Also, the cell count in assay [2] (setting [6]) was 6720; in assay [2] (setting [7]), 7800. For the same compound, the z-score in assay [3] was -0.755 (inactive).
